NR2F2 inh: blocks human COUP-TFII nuclear receptor. HEK293T NGFI-A luciferase reporter, luminescence. 370,000 tested, 0.7% active. AID 686940. inhibition, % at 8.6 µM. P24468;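 active = inhibition above a per-plate cutoff, mean inhibition of test wells between control levels plus 3 SD, cut at about 38% in these data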;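 note: cells cotransfected with COUP-TFII expression vector driving the NGFI-A reporter; 0% = median of COUP-TF2 test wells and 100% = reporter-only cells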
SRC2 inh: inhibits human steroid receptor coactivator 2 | Q15596 | HEK293 GAL4-SRC2 luciferase reporter, luminescence | inhibition, % at 9 µM | 370,000 tested, 0.17% active | AID 651957;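 active = inhibition above the mean inhibition of all tested compounds plus 3 SD, set per campaign, cut at about 52% in these data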;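 note: 0% = DMSO treated cells and 100% = cells given Gossypol at 36 µM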
SRC1 inh: human NCOA1 inhibition; Q15788; 360,000 tested, 0.12% active; HEK293 GAL4-SRC1 luciferase reporter, luminescence; inhibition, % at 3.6 µM;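 active = inhibition above the campaign mean plus 3 SD, with each screening campaign given its own cutoff, cut at about 60% in these data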;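 note: 0% = DMSO treated cells and 100% = gossypol at 36 µM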
Target sequence (Q15788 whole entry, looked up, the tested form may be a part): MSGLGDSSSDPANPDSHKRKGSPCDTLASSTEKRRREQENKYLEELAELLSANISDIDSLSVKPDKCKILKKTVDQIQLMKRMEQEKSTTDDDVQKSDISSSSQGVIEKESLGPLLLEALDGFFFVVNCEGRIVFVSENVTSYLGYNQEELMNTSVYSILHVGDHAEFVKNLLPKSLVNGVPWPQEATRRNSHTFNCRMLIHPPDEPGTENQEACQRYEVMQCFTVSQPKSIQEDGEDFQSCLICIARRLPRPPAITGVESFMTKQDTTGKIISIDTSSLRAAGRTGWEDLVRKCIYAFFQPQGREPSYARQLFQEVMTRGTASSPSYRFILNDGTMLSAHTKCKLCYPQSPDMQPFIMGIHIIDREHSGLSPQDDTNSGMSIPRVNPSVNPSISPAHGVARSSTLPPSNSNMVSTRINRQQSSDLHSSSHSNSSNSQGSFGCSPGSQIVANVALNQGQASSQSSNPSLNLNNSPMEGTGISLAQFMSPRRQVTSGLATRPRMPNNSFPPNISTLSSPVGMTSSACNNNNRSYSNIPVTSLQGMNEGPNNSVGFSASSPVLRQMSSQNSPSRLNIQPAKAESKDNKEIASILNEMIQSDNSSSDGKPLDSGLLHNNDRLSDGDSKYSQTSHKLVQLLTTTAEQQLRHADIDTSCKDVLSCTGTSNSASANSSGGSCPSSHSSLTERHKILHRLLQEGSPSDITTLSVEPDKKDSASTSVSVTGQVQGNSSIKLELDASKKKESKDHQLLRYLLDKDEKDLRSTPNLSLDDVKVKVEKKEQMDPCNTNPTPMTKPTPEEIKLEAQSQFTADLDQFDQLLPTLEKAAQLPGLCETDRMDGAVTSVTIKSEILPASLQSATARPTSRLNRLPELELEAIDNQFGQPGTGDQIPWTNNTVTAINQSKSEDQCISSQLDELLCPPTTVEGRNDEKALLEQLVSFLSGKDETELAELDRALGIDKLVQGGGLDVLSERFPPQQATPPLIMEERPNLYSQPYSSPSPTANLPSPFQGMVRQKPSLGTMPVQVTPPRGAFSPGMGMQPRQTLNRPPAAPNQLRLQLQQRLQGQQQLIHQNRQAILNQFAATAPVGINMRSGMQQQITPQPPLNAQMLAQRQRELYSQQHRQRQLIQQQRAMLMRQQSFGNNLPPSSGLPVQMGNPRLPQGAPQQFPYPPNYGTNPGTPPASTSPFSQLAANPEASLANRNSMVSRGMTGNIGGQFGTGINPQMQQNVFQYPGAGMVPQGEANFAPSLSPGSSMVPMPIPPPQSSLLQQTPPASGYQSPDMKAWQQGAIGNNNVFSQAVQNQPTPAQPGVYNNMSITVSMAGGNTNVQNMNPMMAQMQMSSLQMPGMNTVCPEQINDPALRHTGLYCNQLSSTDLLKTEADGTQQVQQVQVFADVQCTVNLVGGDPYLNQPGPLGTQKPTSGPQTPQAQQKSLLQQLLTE
GalR3 antagonist: antagonists of human GalR3; O60755; HEK293 GalR3-CNG cAMP membrane potential fluorescence; galR3 body fused to GalR1 C-terminus; inhibition, % at 3 µM; 360,000 tested, 0.44% active;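 active = inhibition above the screen-wide average plus 3 SD, cut at about 13% in these data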;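 note: forskolin and galanin both at EC90 stimulate the cells; cAMP rise reported by CNG channel membrane potential dye signal; 0% = forskolin plus galanin with DMSO and 100% = forskolin alone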
NR5A2 inv ag: NR5A2 inverse agonism in reporter assay. O00482. HEK293T StAR-luciferase reporter, LRH-1 transfected, 24 h. inhibition, % at 3.6 µM. 360,000 tested, 0.13% active. AID 602396;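 active = inhibition above the mean inhibition of all tested compounds plus 3 SD, cut at about 73% in these data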;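 note: 0% = DMSO wells and 100% = reporter-only cells lacking LRH-1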
NCOA3 inh: inhibits human SRC3 coactivator. inhibition, % at 3.6 µM. HEK293 GAL4-SRC3 luciferase reporter, luminescence. Q9Y6Q9. 360,000 tested, 0.17% active;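 active = inhibition above a per-campaign cutoff, the mean of all compounds plus 3 SD, cut at about 60% in these data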;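 note: 0% = DMSO-treated cells and 100% = gossypol-treated cells at 36 µM; higher means less SRC3-driven luciferase light from the GAL4 reporter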
VP16 Luc counter: inhibits VP16 reporter, flagging COUP-TFII antagonist hits; shares compounds with NR2F2 inh; HEK293 Gal4-VP16 luciferase reporter, luminescence; inhibition, % at 8.5 µM; 2,500 tested, 25% active; AID 687007; in the data active = inhibition above about 13%
NR2F2 inh conf: COUP-TFII (NR2F2) inhibition, confirmation assay | shares compounds with NR2F2 inh | HEK293 NGFI-A luciferase reporter, luminescence | inhibition, % at 8.5 µM | 2,500 tested, 45% active | AID 687008;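 active = mean inhibition over three repeats above a set limit taken from the earlier primary screen, cut at about 38% in these data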;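 note: 100% = cells given the luciferase reporter alone without the COUP-TF2 vector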
* hit, by the source's call; / = not tested or not shown; ! = repeats disagree. In the library only some 1.1% were active in any assay of this set; here they are far more common.

SMILES	NR2F2 inh	SRC2 inh	SRC1 inh	GalR3 antagonist	NR5A2 inv ag	NCOA3 inh	VP16 Luc counter	NR2F2 inh conf
CCOc1cc(CNCc2ccncc2)cc(Br)c1OCc1ccccc1F	38*	13	0	-4	30	10	11	34
Cc1ccccc1S(=O)(=O)N1CCCc2nc(C)c(C)cc21	1	6	/	-7	/	/	/	/
C=CCOc1ccc(CN(C)C(=O)c2ccc(CNS(=O)(=O)c3ccc(C)c(C)c3)cc2)cc1	41*	30	-10	-5	11	14	0	29
C[C@@H]1CN([C@@H](C)CO)C(=O)CCCn2cc(nn2)CO[C@H]1CN(C)C(=O)c1ccncc1	1	-8	/	0	/	/	/	/
CC(=O)CSc1ccc(-c2nc3cc(C)c(C)cc3[nH]2)cn1	54*	63*	21	-5	0	46	2	29
Cc1cc(-c2ccc(C)c(S(=O)(=O)NCCCN3CCN(c4ccccc4)CC3)c2)on1	62*	29	-11	4	1	12	1	19
CN(Cc1ccccc1)C(=O)c1ccc(NC(=O)Cc2ccc(NC(=O)C3CCCN(C(=O)C4CCC4)C3)cc2)cc1 (stereo not drawn)	10	-1	2	-7	-1	12	/	/
CC1OC(CC(=O)O)CC2=C1C(=O)c1c(O)cccc1C2=O (stereo not drawn)	105*	96*	70*	6	97*	93*	98*	110*
COC(=O)c1ccc2c(C3(c4c[nH]c5ccccc45)CCN(C(=O)OC(C)(C)C)CC3)c[nH]c2c1	-10	12	/	/	/	/	/	/
O=C(CN1CCN(Cc2ccc(Cl)cc2)C1=O)NCCCN1CCOCC1	3	-5	35	1	14	31	/	/
CC1(C)CC(=O)/C(=C(/O)CCCN2C(=O)c3ccccc3C2=O)C(=NC(C)(C)C)C1	12	18	1	-1	12	6	/	/
CC(=O)Nc1ccc(NC(=O)c2nc(S(=O)(=O)Cc3ccccc3)ncc2Cl)cc1	-36	-10	-44	-6	-18	-53	/	/
COc1cc(OC)c(OC)cc1CNc1cc(C)ccc1OC	39*	29	9	-10	26	27	7	18
CCN1CCN(CCOc2ccc(Cl)cc2)CC1	-25	-34	-6	-4	4	3	/	/
COC(=O)C1=C(C)N(Cc2cccc(C(F)(F)F)c2)C(=NCc2cc(OC)c(OC)c(OC)c2)NC1c1ccccc1 (stereo not drawn)	-6	3	/	-8	/	/	/	/
COc1cccc(CCN2CCC(CNS(=O)(=O)c3cc(-c4cc(C)no4)ccc3OC)CC2)c1	37*	14	-8	-4	6	27	-11	8
CCOc1ccc(-n2c(SCC(=O)Nc3ccc(S(=O)(=O)Nc4nccs4)cc3)nnc2-c2ccc(C(C)(C)C)cc2)cc1	2	-6	/	/	/	/	/	/
CC1=C(C(=O)OCc2ccc3c(c2)OCO3)C(c2ccc(F)cc2)NC(=O)N1 (stereo not drawn)	38*	44	74*	5	60	61	23*	28
Cc1cccc(N2CCN(C(=O)C3CCC(CNS(=O)(=O)c4cccs4)CC3)CC2)c1C (stereo not drawn)	51*	-3	-4	-7	2	4	6	32
CC(C)c1ccc(CNc2nc(NCC3CC3)nc3ccsc23)cc1	31	18	-2	-6	13	-8	/	/
CC(=O)N1CCSc2ccc(S(=O)(=O)Nc3cccc(C)c3)cc21	37*	1	17	-10	26	12	-5	7
COc1cc(C2NC(=O)NC(C)=C2C(=O)OCc2ccc(C)cc2)cc(OC)c1OC (stereo not drawn)	-6	-2	8	-1	9	-9	/	/
CCCC(=O)NC(c1ccc(Cl)cc1Cl)c1ccc2cccnc2c1O (stereo not drawn)	-18	36	28	-10	27	37	/	/
O=C(Nc1ccc2c(c1)OCCO2)C1CC1c1ccccc1 (stereo not drawn)	-22	-2	-37	1	-76	-48	/	/
CC(C)c1ccc(C(=O)Nc2ccc(CN3CCOCC3)cc2)cc1	38*	-17	4	-10	4	16	-38	6
SMILES	NR2F2 inh	SRC2 inh	SRC1 inh	GalR3 antagonist	NR5A2 inv ag	NCOA3 inh	VP16 Luc counter	NR2F2 inh conf
C=CCNC(=S)N1C[C@H]2CON(C)[C@H]2C[C@H]1c1ccccc1Br	-17	-23	/	-6	/	/	/	/
C[C@H]1[C@@H](OC(=O)Nc2ccc(Br)cc2)CC[C@@]23CCCN2C(=O)CCC[C@@H]13	1	/	/	/	/	/	/	/
COc1ccc(-c2n[nH]c(=S)n2-c2cc(OC)ccc2OC)cc1	1	-16	-5	-5	-8	5	/	/
O=C(Cc1ccc2c(c1)OCO2)N1CCC(n2nc(-c3ccccc3)oc2=O)CC1	-6	/	/	/	/	/	/	/
CC(C)(C)c1ccc(C2CC2C(=O)N/N=C\c2ccc[nH]2)cc1 (stereo not drawn)	42*	-14	23	2	89*	71*	0	64*
Cc1c(CCC(=O)NCCCC(=O)O)c(=O)oc2cc3oc4c(c3cc12)CCCC4	49*	63*	13	-3	9	2	35*	34
CN(Cc1ccc(OC(F)F)cc1)C(=O)c1cccc(S(=O)(=O)N2CCN(c3ccccc3)CC2)c1	67*	24	9	-6	28	23	13*	55*
CC(C)(O)C#Cc1ccc(C(=O)N2CCN(c3ccc([N+](=O)[O-])cc3)CC2)cc1	38*	29	22	-3	18	-3	6	24
O[C@@H]1[C@@H](O)C=C2CCN3Cc4cc5c(cc4[C@H]1C23)OCO5 (stereo partly drawn)	56*	36	75*	/	98*	89*	3	26
CC1C/C(=C/c2ccncc2)C(=O)/C(=C/c2ccncc2)C1 (stereo not drawn)	87*	74*	-303	-9	45	-24	82*	97*
C=C1C(=O)C23C(O)C1CCC2C12CCCC(C)(COC(C)=O)C1C(O)C3(O)OC2 (stereo not drawn)	48*	20	77*	1	77*	74*	77*	52*
O=c1c2ccccc2oc2cc(C#CC3(O)CCCCC3)ccc12	69*	50	65*	2	53	62*	5	67*
CN1C(=O)/C(=C\c2ccccc2F)Sc2ccc(C(=O)NC3CCN(Cc4ccccc4)CC3)cc21	41*	20	10	-10	29	19	-2	20
Cc1c(C(=O)N(Cc2ccccc2)C2CCS(=O)(=O)C2)oc2ccccc12 (stereo not drawn)	-8	0	-2	/	1	-2	/	/
CCCCN(CC)Cc1ccc(CNC(=S)Nc2c(C)cc(C)cc2C)o1	-6	23	-9	-6	3	5	/	/
CCc1c(-c2ccccc2)ncn1Cc1cccc(-c2ccccc2)c1	29	20	/	1	28	/	/	/
COc1ccc(/C=C2\CCCCC2=O)cc1	-13	-40	-12	-5	-54	-9	/	/
